Screening results as filed in PubChem.
Most compounds without a hit are left out; they make up all but 10% or so of the library.
JMJD2A Tudor = JMJD2A Tudor domain (human) inhibition. O75164. AlphaScreen JMJD2A-Tudor / H3K4me3 peptide binding. Potency, µM (titrated, usually from 114 µM), inactives show at the highest dose activity change, negative = inhibition, hits mostly inhibitors. hit rate 4.4% among 390,000. AID 504339; further: on the % scale 0 is the no-effect control and ±100 the full control effect; nearly all actives have a fitted effect of over 50% in size
GLS inhibitor = glutaminase GLS (human) inhibition; O94925; GLS enzymatic activity, qHTS titration; Potency, µM (titrated, usually from 45.5 µM), inactives show at the top dose activity change, negative = inhibition, actives largely listed as inhibitors; hit rate 0.21% among 410,000; further: on the % scale 0 is the no-effect control and ±100 the full control effect
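Glutamate formation by hKGA was monitored fluorometrically using coupled glutamate oxidase, HRP and Amplex Red. Substrate was added as 1 mM L-glutamine solution; incubation was 30 min at RT after an initial read.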
G9a inh = G9a (human) methyltransferase inhibition; Q96KQ7; G9a H3K9 monomethylation, AlphaScreen, 2 h; Potency, µM (highest dose often 102 µM), for inactives: at the top dose activity, negative = inhibition, most hits filed as inhibitors; hit rate 8.8% among 350,000; AID 504332; further: on the % scale 0 is the no-effect control and ±100 the full control effect; nearly all actives have a fitted effect of over 75% in size
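G9a (20 nM) preincubated 15 min RT with compounds, then 500 nM biotinylated H3K9 peptide and 20 uM SAM added; 2 h RT reaction. Monomethyl-H3K9 product detected by AlphaScreen with anti-H3K9me1 antibody, streptavidin donor and anti-rabbit IgG acceptor beads.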
BAZ2B block = blocks human BAZ2B; Q9UIF8; AlphaScreen BAZ2B-H3K14Ac peptide displacement; Potency, µM (series often up to 114 µM), inactives show at the top dose activity change, negative = inhibition, usual class: inhibitors; hit rate 4.4% among 360,000; AID 504333; further: on the % scale 0 is the no-effect control and ±100 the full control effect; nearly all actives have a fitted effect of over 60% in size
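BAZ2B (50 nM) with biotin-H3(5-23)K14Ac peptide (50 nM) in PBS pH 7.4, 0.01% Tween-20, preformed 30 min, then compound 30 min at room temperature; top concentration 110uM. AlphaScreen streptavidin donor/nickel chelate acceptor beads (10 ug/mL final), 20 min dark, signal read.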
HP1b chromo inh = HP1-beta chromodomain-methylated histone interaction inhibition. AlphaScreen HP1-beta / biotin-H3K9me3 peptide binding. Potency, µM (series often up to 114 µM), for the others: at the top dose activity change, negative = inhibition, hits mostly inhibitors. hit rate 0.56% among 390,000. AID 540317; further: nearly all actives have a fitted effect of over 70% in size
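AlphaScreen: HP1-beta (50 nM) preformed 30 min with biotin-H3(1-18)K9me3 peptide (50 nM) in PBS pH 7.4, 0.01% Tween-20. Compound added for 30 min at RT, then streptavidin donor/nickel chelate acceptor beads (10 ug/mL) for 30 min.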
Active calls of the source: *; ? = inconclusive; / = no result given; [ ] = dose if it differs, or a comment. The call rests on the fitted dose curve; in most records, active means well fitted curve in the direction sought with a large enough effect; inconclusive means small, poorly fitted or top-dose-only effect, or another doubt; inactive means no such curve, though single readings can be large; an effect the other way counts as inactive or inconclusive. Potency means the concentration at half of the fitted maximal effect.

SMILES	JMJD2A Tudor	GLS inhibitor	G9a inh	BAZ2B block	HP1b chromo inh
O=C(O)c1ccc(NS(=O)(=O)c2ccc3c(c2)C2C=CCC2C(c2ccccc2F)N3)cc1 (stereo not given)	?	-20%	10µM*	50µM*	5%
O=C(Cn1ncc(Cl)c(Cl)c1=O)N1CCN(S(=O)(=O)c2ccc3ccccc3c2)CC1	-4%	-9%	45µM*	11%	36%
COC(=O)C1=C(C)N(c2ccc(C)cc2)/C(=C/c2cccs2)C1=O	-22%[57.1 µM]	2%	-3%[59 µM]	7%	47%
COc1cc(NS(=O)(=O)c2ccc3c(c2)CC(=O)N3)cc(OC)c1OC	-23%	6%	0.35µM*	/	14%
COc1ccc(C(=O)N2CCCC(CCC(=O)NCc3ccc(F)c(F)c3)C2)o1 (stereo not given)	-15%	-4%	?	-13%	-23%
CCN(CC(=O)Nc1ccc(OC)cc1)CC(=O)Nc1ccc2c(c1)OCO2	-10%	-11%	?	7%	32%
CCC(CC)C(=O)Nc1nnc(S(=O)(=O)N2CCc3ccccc32)s1	-6%	7%	7.1µM*	?	20%
O=C(CSc1n[nH]c(-c2ccco2)n1)Nc1ccc(Br)cc1	45µM*	0%	-2%	-33%	-22%[57 µM]
CC(=O)c1cccc(S(=O)(=O)NC(C)C2CC3CCC2C3)c1 (stereo not given)	-22%	0%	50µM*	-5%	12%
COc1cc(C(=O)Nc2cccc(S(=O)(=O)NCc3ccco3)c2)cc(OC)c1OC	-18%	-3%	-7%[12.7 µM]	?	14%
CC(=O)c1ccc(OCc2c(-c3ccccc3)nnn2CC(=O)NS(=O)(=O)c2ccccc2C)cc1	/	19%	/	/	/
CC1=CN2C(=N)/C(=C/c3ccc(Sc4ccc(Cl)cc4)o3)C(=O)N=C2S1	-6%	2%	27%[59 µM]	-4%	7%
CC1C(=O)N2CCCc3cc(NC(=O)COc4ccc(Cl)cc4)cc1c32 (stereo not given)	-9%	-4%	50µM*	-3%	15%
CC(=O)c1ccc(N2CCN(S(=O)(=O)c3cccc4nsnc34)CC2)cc1	?	-13%	-31%	-25%	?
CCOc1ccccc1N=Nc1c(C)[nH]n(-c2ccccc2)c1=O	45µM*	14%	/	?	?
Cc1ccc(-n2c(Cn3nc(C(F)(F)F)cc3C)n[nH]c2=S)cc1	56µM*	2%	?	-25%	3%
CN(C(=O)COC(=O)CCCN1C(=O)c2cccc3cccc(c23)C1=O)C1CCS(=O)(=O)C1 (stereo not given)	-23%	-4%	7%[0.501 µM]	11%	-5%
Cc1ccc(Cl)cc1N1CCN(C(=O)c2cc(S(=O)(=O)N3CCCC3)cn2C)CC1	-17%	5%	-3%[59 µM]	-15%	29%
CCc1ccc(CNC(=O)CC2C(=O)NCCN2Cc2ccccc2F)nc1 (stereo not given)	-15%	-7%	79µM*	-19%	51%
CCOC(=O)/C(C#N)=C1\SS/C(=C(/C#N)C(=O)OCC)S1	/	/	1.6µM*	?	/
Cc1cc(NC(=O)CCC(=O)N(CC(=O)NCC2CCCO2)c2ccc(Cl)c(Cl)c2)no1 (stereo not given)	-15%	-5%	-3%	-4%	59%
O=C(O)CC(C(=O)O)N1C(=O)/C(=C/C=C/c2ccco2)SC1=S (stereo not given)	3.5µM*	2.8µM*	-186%[59 µM]	5µM*	3.5µM*
NC(=O)C1CCN(C(c2ccccc2F)c2nnnn2Cc2ccco2)CC1 (stereo not given)	-27%	10%	2%[12.7 µM]	?	26%
Clc1ccc(-c2csc(-c3ccno3)n2)cc1	11%	7%	-5%[59 µM]	4%	50%
CCOC(=O)c1c(NC(=O)COC(=O)CCNS(=O)(=O)c2ccccc2)sc(C(=O)NC)c1C	-11%	4%	/	/	21%
Oc1cccc(/C=N/Nc2cc(N3CCOCC3)nc(N3CCOCC3)n2)c1	?	14%	-12%[59 µM]	?	-14%
CCOC(=O)c1[nH]c2ccccc2c1NC(=O)CC(C)(C)C	-10%	6%	50µM*	0%	41%
c1coc(CN2CCN(C(c3cccs3)c3nnnn3C3CCCC3)CC2)c1 (stereo not given)	?	5%	50µM*	?	17%
